# Measurements taken from PubChem BioAssay (NCATS).
# Inconclusive results are not listed. Where a call stands in place of a potency, no number is given. A number with no mark means an inactive call. Active and inactive are the calls of the source. Calls follow the shape of the dose curve; as a rule, active = well fitted cell-killing curve with a large enough effect; inconclusive = small, poorly fitted or top-dose-only effect, or effect the other way; inactive = flat fitted curve, though single readings scatter. Where a SMILES comes first, the peptide text is derived from it. [ ]: non-standard residue; d: D form. ξ: configuration not given here. ξPhe(βξ-Me) = CC(c1ccccc1)C(N)C(=O)O; ξLac(3-iPr) = CC(C)CC(O)C(=O)O; NMeV = CN[CH](C(=O)O)C(C)C; GABA = NCCCC(=O)O; βAla = NCCC(=O)O
# Tested on: Es-2
# Assay: Primary qHTS to identify gynecologic anti-cancer compounds using libraries of approved drugs and bioactive compounds (AID 1345084); also: nearly all actives have a fitted effect of over 55% in size
# Settings: Gynecologic cancer cell panel viability, ATPlite luminescence, 48 h; series mostly up to 57.5 µM
# Outline: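 Luminescence from the ATPlite ATP-monitoring reagent indicates viable cell number; lower signal means cytotoxicity. Cells received compound 16 h after seeding and were exposed for 48 h across five concentrations.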
# Potency is read from the fitted curve at half-maximal effect.
SMILES,Potency,"activity change, negative = cytotoxicity"
Nc1nc(Nc2ccc(S(N)(=O)=O)cc2)n(C(=S)Nc2c(F)cccc2F)n1,inactive,–
CS(=O)(=O)c1ccc(-c2nnc(/C=C/c3nnc(-c4ccc(C#N)cc4)o3)n2-c2ccccc2Cl)nc1,inactive,–
Cc1ccc(-c2ccc3c(ccc4sc5c(c43)NC[C@@H](C)NC5=O)n2)cn1,inactive,–
C[C@@H]1O[C@@H](O[C@H]2[C@H](O)[C@@H](O[C@@H]3O[C@H](CO)[C@@H](O)[C@H](O[C@@H]4O[C@H](CO)[C@@H](O)[C@H](O)[C@H]4O)[C@H]3O)[C@H](O[C@H]3CC[C@@]4(C)C(=CC[C@@H]5C4CC[C@@]4(C)C5C[C@@H]5OC6(CC[C@@](C)(CO[C@@H]7O[C@H](CO)[C@@H](O)[C@H](O)[C@H]7O)O6)[C@@H](C)[C@@H]54)C3)O[C@@H]2CO)[C@H](O)[C@H](O)[C@H]1OC1OC(CO)C(O)C(O)C1O (stereo not given in full),–,-3.32% [at 6.55 µM]
CC(C)[C@H]1CC[C@@]2(O)COC(=O)[C@H]2[C@@H]1/C=C(\CO)C(=O)O,inactive,–
FC(F)(F)c1cc(-c2ncn(/C=C\c3nnco3)n2)cc(C(F)(F)F)c1,3.16 µM (active),–
CC(C)NCC(C(=O)N1CCN(c2ncnc3c2C(C)CC3O)CC1)c1ccc(Cl)cc1 (stereo not given),inactive,–
O=C1NC(=O)C(c2cn3c4c(cccc24)CCC3)C1c1c[nH]c2ccccc12 (stereo not given),10 µM (active),–
CC1C(OC(=O)c2ccccc2)C(O)C2C(C(=O)O)=COC(OC3OC(CO)C(O)C(O)C3O)C12 (stereo not given),inactive,–
CC(C)(C)CCN1C[C@@H]2C(CNC(=O)c3cc(Cl)cc(Cl)c3)[C@@H]2C1 (stereo not given in full),inactive,–
O=C(CN1C(=O)C2(CCCC2)NCC1c1cc(F)cc(F)c1)Nc1ccc2c(c1)CC1(C2)C(=O)Nc2ncccc21 (stereo not given),inactive,–
N[C@H]1Cc2ccccc2N(O)C1=O,inactive,–
COc1cc(OC)cc(C(=O)Nc2ccc(Cl)c(-c3nc4ccc(N(C)C)cc4[nH]3)c2)c1,inactive,–
CCC(CC)C(=O)Nc1sc2c(c1C#N)CCC(C(C)(C)CC)C2 (stereo not given),inactive,–
CC1(C)CC2C(C1)C(C)(O)C13CC1(COC3=O)C2O (stereo not given),inactive,–
NC(=O)c1cccc(-c2cc(OC(=O)NC3CCCCC3)ccc2O)c1,inactive,–
CC1=C(CCC(C)CC(=O)O)[C@@]2(C)CCCC(C)(C)C2CC1=O (stereo not given in full),inactive,–
Cc1c[nH]c2nccc(Oc3c(F)cc(Nc4cc(Cl)nc(N)n4)cc3F)c12,12.6 µM (active),–
CCOC(=O)c1cc(C#N)c(N2CCC(C(=O)NS(=O)(=O)Cc3ccccc3)CC2)nc1C,inactive,–
COc1cc(O)cc(C)c1C(=O)O[C@H]1[C@@H](OC(C)=O)[C@H](n2ccc(=O)[nH]c2=O)O[C@@H]1CO,inactive,–

SMILES,Potency,"activity change, negative = cytotoxicity"
C=C[C@]1(C)C=C2CCC3C(C)(CCC[C@@]3(C)C(=O)O)C2CC1 (stereo not given in full),inactive,–
C[C@@H]1O[C@@H](O[C@H]2[C@H](O)[C@@H](C(=O)O)O[C@@H](O[C@H]3CC[C@@]4(C)C(CC[C@]5(C)C4CC=C4C6CC(C)(C)CC[C@]6(C(=O)O)CC[C@]45C)C3(C)C)[C@@H]2O[C@@H]2OC[C@@H](O)[C@H](O)[C@H]2O)[C@H](O)[C@H](O)[C@H]1O (stereo not given in full),–,-1.84% [at 11.6 µM]
CC(=O)OC/C=C(\C)C(CC1C(C)=C(OC(C)=O)C(=O)C2C(C)(C)C(O)CCC12C)OC(C)=O (stereo not given),inactive,–
CC1NC(=O)CCCNC(=O)C(Cc2c[nH]c3ccccc23)NC(=O)C(C)NC(=O)C(C(C)C)NC(=O)C(C(C)c2ccccc2)NC(=O)C(C(C)C)NC1=O (stereo not drawn) (cyclo([GABA]AV[ξPhe(βξ-Me)]VAW); configuration not given here),inactive,–
C/C=C(\C)C(=O)O[C@@H]1CC2[C@@H](CC=C3C[C@@H](O[C@H]4C[C@H](OC)[C@H](O[C@H]5C[C@H](OC)[C@H](O[C@@H]6O[C@H](C)[C@@H](O[C@H]7C[C@H](OC)[C@H](O[C@@H]8O[C@H](CO)[C@@H](O)[C@H](O)[C@H]8O)[C@@H](C)O7)[C@H](OC)[C@H]6O)[C@@H](C)O5)[C@@H](C)O4)CC[C@@]32C)[C@@]2(O)CC[C@H](C(C)=O)[C@@]12C (stereo not given in full),–,-1.14% [at 6.55 µM]
COc1c(/C=C/C(C)(C)O)ccc2c1C(=O)OCc1cc(C)cc(O)c1O2,inactive,–
CCOCc1cc(OC)c(-c2ccc(C[C@H](NC(=O)c3c(F)cccc3F)C(=O)O)cc2)c(OC)c1,inactive,–
Cc1nc([C@](C)(O)CO)sc1-c1cnc(N)c(O[C@H](C)c2cc(F)ccc2-n2nccn2)c1,inactive,–
OC[C@H]1O[C@@H](O[C@H]2[C@H](OCc3ccccc3)O[C@H](CO[C@@H]3OC[C@@H](O)[C@H](O)[C@H]3O)[C@@H](O)[C@@H]2O)[C@H](O)[C@@H](O)[C@@H]1O,inactive,–
CC1(C)C[C@H](O)C[C@@]2(C)OC(=O)C=C12,inactive,–
C=C(C(=O)O)C1CC2=C(C)CCCC2(C)C[C@@H]1O (stereo not given in full),inactive,–
CC[C@@](C)(Nc1ccnc(-c2c[nH]c3ncccc23)n1)C(=O)NCC(F)(F)F,inactive,–
COc1ccc(-c2c(-c3cc(C(=O)O)ccn3)ncn2C)cc1,inactive,–
Cc1nc(C)c(-c2ccc(C3CCC(CC(=O)O)CC3)cc2)nc1C(N)=O (stereo not given),inactive,–
CC(C)CC1OC(=O)C2CCCN2C(=O)CCNC(=O)C(Cc2ccccc2)NC(=O)C(C(C)C)N(C)C(=O)C(C(C)C)N(C)C1=O (stereo not given) (cyclo([ξLac(3-iPr)][NMeV][NMeV]F[βAla]P); configuration not given here),inactive,–
C=C1C(O)C[C@@H]2C(C(=O)O)=CO[C@@H](O[C@@H]3O[C@H](CO)[C@@H](O)[C@H](O)[C@H]3OC(=O)c3ccc(O)cc3)[C@H]12 (stereo not given in full),inactive,–
CC(O)CCC1C(CO[C@@H]2O[C@H](CO)[C@@H](O)[C@H](O)[C@H]2O)CC(O)CC1(C)C (stereo not given in full),inactive,–
CC1=C2C(O)C(=O)OC(c3ccoc3)C2(C)CCC1O (stereo not given),inactive,–
O=C(Nc1ccccc1-c1cn2c(CN3CCNCC3)csc2n1)c1ccc2ccccc2n1,inactive,–
COC(=O)CC(C)(O)CC(=O)OCc1ccc(O[C@@H]2O[C@H](CO)[C@@H](O)[C@H](O)[C@H]2O)cc1 (stereo not given in full),inactive,–
